The values that follow come from PubChem BioAssay (NCATS).

In assay [1] the target is Estrogen receptor (Homo sapiens) (UniProt P03372). The experiment in a line: qHTS assay for small molecule agonists of estrogen receptor alpha signaling (AID 588514).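 Note: 0% = vehicle only and 100% = reference agonist; nearly all actives have a fitted effect of over 70% in size.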 In a few lines:
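Read-out: CCF4 fluorescence from a beta-lactamase reporter in ER-alpha-UAS-bla HEK 293 cells after 18 hrs of compound exposure at 37 C. Normalized to 20 nM 17-beta-estradiol (100%) and DMSO (0%).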
For orientation: qHTS replaces the single test concentration by a dilution series.

In assay [2] the target is Glucocorticoid receptor (Homo sapiens) (UniProt P04150). The assay is described as follows: qHTS assay for small molecule antagonists of glucocorticoid receptor signaling (AID 588533; active = well fitted inhibition curve with a large enough effect in the signal ratio, with a control signal flat, not every such curve was filed as active; the % refers to the signal ratio;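 note: cells stimulated with 2 nM dexamethasone as agonist; % is set by controls: 0 for no effect and ±100 for the full control effect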). The procedure, abridged:
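Antagonist-mode qHTS: compound titrations added to GRE-bla HeLa cells, then dexamethasone 2 nM final; 18 h, 37 C. CCF4 FRET fluorescence normalized to dexamethasone and DMSO; IC50 from Hill fit.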

Assay [3] deals with Peroxisome proliferator-activated receptor delta (Homo sapiens) (UniProt Q03181). The assay is described as follows: qHTS assay for small molecule agonists of peroxisome proliferator-activated receptor delta signaling (AID 588534).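 Note: 0% = DMSO basal wells and 100% = positive control agonist at 10 µM.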 The procedure, abridged:
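Titration series tested in agonist mode on beta-lactamase reporter cells; 18 hrs at 37 C after a 5 hr pre-incubation. Readout: CCF4 fluorescence, 2 hrs RT. Hill equation gives EC50 and maximal response.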

Assay [4] is described as follows: qHTS assay for small molecule antagonists of peroxisome proliferator-activated receptor delta signaling (AID 588535; active = well fitted inhibition curve with a large enough effect in the signal ratio, with a control signal flat, not every such curve was filed as active; the % refers to the signal ratio;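 for max response: cells co-treated with a PPAR-delta agonist as stimulator during compound exposure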). Particulars: HEK293T PPARd-UAS-bla, beta-lactamase FRET ratio, 18 h; 460 nm channel. In a few lines: (§1)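 Antagonist-mode qHTS using GeneBLAzer PPAR-delta-UAS-bla HEK293T cells; compound exposure 18 hrs at 37 C over a titration. Ratiometric CCF4 fluorescence at 460/530 nm; concentration-response points fitted to the Hill equation.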

In assay [5] the target is Peroxisome proliferator-activated receptor delta (Homo sapiens) (UniProt Q03181). The description is as above. The procedure, abridged: as §1
Sequence of Peroxisome proliferator-activated receptor delta (Homo sapiens) (Q03181 whole entry, looked up): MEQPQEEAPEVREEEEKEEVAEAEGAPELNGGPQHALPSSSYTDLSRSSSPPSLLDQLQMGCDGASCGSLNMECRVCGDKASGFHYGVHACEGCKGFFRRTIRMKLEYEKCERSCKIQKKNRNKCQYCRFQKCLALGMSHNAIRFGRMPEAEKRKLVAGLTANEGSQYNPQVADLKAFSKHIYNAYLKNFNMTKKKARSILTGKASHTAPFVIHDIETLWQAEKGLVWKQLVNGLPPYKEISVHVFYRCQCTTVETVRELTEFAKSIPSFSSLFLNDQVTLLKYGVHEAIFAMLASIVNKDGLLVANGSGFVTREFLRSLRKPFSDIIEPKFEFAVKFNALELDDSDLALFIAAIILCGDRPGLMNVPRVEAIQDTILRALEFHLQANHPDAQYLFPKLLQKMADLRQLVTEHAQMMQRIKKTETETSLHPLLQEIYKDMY
Assay [6] addresses Vitamin D3 receptor (Homo sapiens) (UniProt P11473). The assay is described as follows: qHTS assay for small molecule antagonists of vitamin D receptor signaling (AID 588541).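 Note: receptor activated by calcitriol during compound treatment; series mostly up to about 77 µM; % is set by controls: 0 for no effect and ±100 for the full control effect.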 The procedure, abridged: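 Antagonist-mode beta-lactamase reporter assay: HEK293T VDR-UAS-bla cells were exposed to titrated compound alongside 1-alpha,25-dihydroxyvitamin D3 at 3 nM final for 16 h. Values were normalized to the 50 nM agonist control and DMSO basal, with IC50 and efficacy from Hill equation fits.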

Assay [7] concerns the target Retinoic acid receptor RXR-alpha (Homo sapiens) (UniProt P19793). The experiment in a line: qHTS assay for small molecule agonists of retinoid X receptor alpha signaling (AID 588544).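 Note: 0% = DMSO basal wells and 100% = reference agonist.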
Assay [8] in a line: qHTS assay for small molecule antagonists of retinoid X receptor alpha signaling (AID 588546; active = well fitted inhibition curve with a large enough effect in the signal ratio, with a control signal flat, not every such curve was filed as active; the % refers to the signal ratio;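 note: cells stimulated with 9-cis-retinoic acid as agonist; % is set by controls: 0 for no effect and ±100 for the full control effect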). Particulars: HEK293T RXRa-UAS-bla, beta-lactamase ratio, antagonist mode; measured here: W530 green channel, cytotoxicity proxy. In a few lines: (§2)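 Beta-lactamase reporter inhibition, read as CCF4 fluorescence ratio (ex 405, em 460/530 nm) after 2 h at RT. HEK293T UAS-bla cells, 2500/well, were stimulated with 9-cis-RA at 500 or 100 nM final alongside test compound for 18 h at 37 C.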

Assay [9] deals with Retinoic acid receptor RXR-alpha (Homo sapiens) (UniProt P19793). Described as above. Particulars: HEK293T RXRa-UAS-bla, beta-lactamase ratio, antagonist mode. The procedure, abridged:
as §2

The target in assay [10] is Thyroid hormone receptor beta (Homo sapiens) (UniProt P10828). The assay is described as follows: qHTS assay for small molecule antagonists of thyroid hormone receptor beta signaling (AID 588547; active = well fitted inhibition curve with a large enough effect in the signal ratio, with a control signal flat, not every such curve was filed as active; the % refers to the signal ratio;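 note: cells stimulated with 0.4 nM T3 agonist during compound exposure; series mostly up to about 77 µM; % is set by controls: 0 for no effect and ±100 for the full control effect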). As to conditions: TR-UAS-bla HEK293, beta-lactamase ratio, antagonist mode, 18 h. In a few lines:
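Inhibition of T3-driven (0.4nM final) beta-lactamase reporter activity was measured over 0.59 nM to 92 uM compound after 18 h at 37 C. The cells were GripTite HEK293 TR-UAS-bla in charcoal/dextran-stripped serum, with CCF4 ratio read-out and IC50 from Hill fits.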

Assay [11] is described as follows: qHTS assay for small molecule activators of the p53 signaling pathway (AID 651743; active = well fitted activation curve with a large enough effect in the signal ratio, not every such curve was filed as active; the % refers to the signal ratio; note: series mostly up to about 92 µM; % of control where 0% means no effect). As to conditions: HCT-116 p53RE-bla, beta-lactamase FRET ratio, 16 h; activation: stronger effect = higher value. In a few lines:
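A beta-lactamase reporter under p53 response element control, stably carried by HCT-116 cells, reported pathway activation. Test compounds were applied for 16 hours at 37 C, and fluorescence was measured 2 hours after adding the B/G FRET substrate.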

A short description of assay [12]: qHTS assay for small molecule activators of the nuclear factor-kappa B (NF-kB) signaling pathway (AID 651749; active = well fitted activation curve with a large enough effect in the signal ratio; the % refers to the signal ratio; note: series mostly up to about 77 µM; % of control where 0% means no effect). Particulars: NF-kB-bla ME-180 cells, beta-lactamase FRET ratio, 16 h; activation: stronger effect = higher value. In a few lines: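 FRET-based beta-lactamase detection in ME-180 cells reports NF-kB response-element-driven transcription following overnight (16 hr) compound treatment.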

Assay [13] can be described thus: qHTS assay for environmental chemicals that activate the Aryl hydrocarbon Receptor (AhR) signaling pathway (AID 651777; active = well fitted curve in the direction sought with a large enough effect; an effect the other way counts as inactive or inconclusive; note: % of control where 0% means no effect; nearly all actives have a fitted effect of over 15% in size). Particulars: 1A2-DRE human hepatoma cells, luciferase, 24 h; activation: stronger effect = higher value. The procedure, abridged: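 Measured luciferase activity, read 30 min after One-Glo addition at room temperature, from human hepatoma cells bearing a dioxin response element–CYP1A2 promoter reporter and exposed to compound for 24 hr at 37 C.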

Assay [14] addresses Peroxisome proliferator-activated receptor alpha (Homo sapiens) (UniProt Q07869). The assay is described as follows: qHTS assay for small molecule agonists of the peroxisome proliferator-activated receptor alpha (PPARalpha) signaling pathway (AID 651778; active = well fitted curve in the direction sought with a large enough effect; an effect the other way counts as inactive or inconclusive; note: % of control where 0% means no effect). Particulars: PathHunter PPARalpha complementation, chemiluminescence, 6 h; max response: stronger effect = higher value. In a few lines: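 Chemiluminescence from complemented enzyme reported PPARalpha activation in cells after 6 hr of compound treatment at 37 C. The detection reagent was incubated for 60 min at room temperature, and compounds were scored as agonists.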

Assay [15] in a line: qHTS assay for small molecule agonists of the antioxidant response element (ARE) signaling pathway measured by Nrf2-dependant transcriptional activity - cell viability counter screen (AID 720653; active = well fitted curve in the direction sought with a large enough effect in the repeat runs; an effect the other way counts as inactive or inconclusive; note: % is set by controls: 0 for no effect and ±100 for the full control effect). Particulars: ARE-bla HepG2 viability, CellTiter-Glo ATP luminescence, 16 h; max response: stronger effect = lower value. The procedure, abridged: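 Cytotoxicity counter screen: intracellular ATP quantified by CellTiter-Glo luminescence in the same ARE-bla HepG2 plates, after 16 h compound exposure and a 2 h beta-lactamase substrate step.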

The nature of assay [16]: qHTS assay for cell viability of HEK293 cells (AID 743288; active = well fitted curve in the direction sought with a large enough effect; an effect the other way counts as inactive or inconclusive; note: % is set by controls: 0 for no effect and ±100 for the full control effect; nearly all actives have a fitted effect of over 50% in size). As to conditions: ATP luminescence (CellTiter-Glo), 18 h; max response: stronger effect = lower value. The procedure, abridged:
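Steps: plate 2,000 parental HEK293 cells per well; incubate ≥5 h, 37 C; add compounds in DMSO; incubate 18 h, 37 C; add CellTiter-Glo; wait 30 min at room temperature; read luminescence.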

Assay [17] is described as follows: qHTS assay for cell viability of the p53RE-bla HCT-116 cell line (AID 743292; active = well fitted curve in the direction sought with a large enough effect; an effect the other way counts as inactive or inconclusive; note: % is set by controls: 0 for no effect and ±100 for the full control effect; nearly all actives have a fitted effect of over 55% in size). In a few lines:
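Intracellular ATP of p53RE-bla HCT-116 cells measured by luciferase luminescence following 16 h compound incubation at 37 C; DMSO-only wells served as vehicle controls.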

The target in assay [18] is Nuclear receptor subfamily 1 group I member 2 (Rattus norvegicus) (UniProt Q9R1A7). The experiment in a line: qHTS assay for small molecule activators of the rat pregnane X receptor (rPXR) signaling pathway (AID 651751; call rule not given here; note: 0% is about no effect). As to conditions: rPXR reporter cells, luciferase (One-Glo), 24 h.
Sequence of Nuclear receptor subfamily 1 group I member 2 (Rattus norvegicus) (Q9R1A7 whole entry, looked up): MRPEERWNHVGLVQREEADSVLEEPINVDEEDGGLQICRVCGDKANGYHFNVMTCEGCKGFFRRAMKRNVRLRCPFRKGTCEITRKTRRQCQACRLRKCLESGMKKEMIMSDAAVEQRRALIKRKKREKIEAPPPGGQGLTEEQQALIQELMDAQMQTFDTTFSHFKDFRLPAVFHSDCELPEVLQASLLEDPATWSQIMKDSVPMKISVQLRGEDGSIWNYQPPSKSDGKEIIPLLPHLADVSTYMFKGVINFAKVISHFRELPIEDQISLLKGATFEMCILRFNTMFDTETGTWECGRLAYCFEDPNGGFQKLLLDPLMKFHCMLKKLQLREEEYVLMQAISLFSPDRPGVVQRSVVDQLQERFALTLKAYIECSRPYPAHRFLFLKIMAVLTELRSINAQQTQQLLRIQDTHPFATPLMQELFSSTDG
Assay [19] addresses Thyroid hormone receptor beta (Homo sapiens) (UniProt P10828). The experiment in a line: qHTS assay for small molecule agonists of thyroid hormone receptor beta signaling (AID 588545). The procedure, abridged: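 Agonist activity was read as beta-lactamase CCF4 fluorescence (405 ex, 460/530 em), scaled between DMSO (0%) and 10 nM T3 (100%), then Hill-fitted for EC50 and efficacy. HEK 293 TR-UAS-bla cells in 2% charcoal/dextran FBS medium were exposed 18 h at 37 C.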

Assay [20] is described as follows: qHTS assay for small molecule agonists of the antioxidant response element (ARE) signaling pathway measured by Nrf2-dependant transcriptional activity (AID 720636; active = well fitted curve in the direction sought with a large enough effect in the repeat runs; an effect the other way counts as inactive or inconclusive;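 note: HepG2 cells with an ARE-driven luciferase reporter; % of control where 0% means no effect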). In a few lines:
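In HepG2 cells engineered with an Nrf2-responsive luciferase gene, ARE induction was quantified as luminescence after 16 hr compound treatment at 37 C.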

Results filed as inconclusive are left out. Active and inactive are the calls of the source. Unless noted, calls come from the whole dose curve.

Sequence of Peroxisome proliferator-activated receptor alpha (Homo sapiens) (Q07869 whole entry, looked up): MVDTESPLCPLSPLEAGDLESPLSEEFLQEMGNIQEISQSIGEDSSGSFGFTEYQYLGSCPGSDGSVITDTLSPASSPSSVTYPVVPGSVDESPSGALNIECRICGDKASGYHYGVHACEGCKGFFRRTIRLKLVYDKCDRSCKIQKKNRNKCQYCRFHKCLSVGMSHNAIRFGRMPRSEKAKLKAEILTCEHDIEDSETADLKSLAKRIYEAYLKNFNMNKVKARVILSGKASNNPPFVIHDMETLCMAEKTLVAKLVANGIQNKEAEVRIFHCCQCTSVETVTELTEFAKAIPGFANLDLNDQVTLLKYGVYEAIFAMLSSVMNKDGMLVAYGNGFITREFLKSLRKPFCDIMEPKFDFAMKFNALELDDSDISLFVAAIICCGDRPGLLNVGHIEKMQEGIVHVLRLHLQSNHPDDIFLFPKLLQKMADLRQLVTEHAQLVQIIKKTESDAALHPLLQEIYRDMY
Sequence of Vitamin D3 receptor (Homo sapiens) (P11473 whole entry, looked up): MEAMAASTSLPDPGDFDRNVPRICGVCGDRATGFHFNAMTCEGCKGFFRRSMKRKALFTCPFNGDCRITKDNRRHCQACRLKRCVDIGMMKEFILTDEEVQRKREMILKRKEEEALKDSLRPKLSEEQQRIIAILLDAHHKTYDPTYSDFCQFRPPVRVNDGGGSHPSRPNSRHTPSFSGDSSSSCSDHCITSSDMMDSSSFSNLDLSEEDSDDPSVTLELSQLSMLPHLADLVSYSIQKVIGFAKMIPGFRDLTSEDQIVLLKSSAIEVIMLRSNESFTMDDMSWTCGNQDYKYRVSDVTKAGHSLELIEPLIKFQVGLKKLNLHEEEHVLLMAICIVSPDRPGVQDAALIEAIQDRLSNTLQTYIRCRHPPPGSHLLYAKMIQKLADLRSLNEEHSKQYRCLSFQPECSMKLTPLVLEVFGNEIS
Sequence of Estrogen receptor (Homo sapiens) (P03372 whole entry, looked up): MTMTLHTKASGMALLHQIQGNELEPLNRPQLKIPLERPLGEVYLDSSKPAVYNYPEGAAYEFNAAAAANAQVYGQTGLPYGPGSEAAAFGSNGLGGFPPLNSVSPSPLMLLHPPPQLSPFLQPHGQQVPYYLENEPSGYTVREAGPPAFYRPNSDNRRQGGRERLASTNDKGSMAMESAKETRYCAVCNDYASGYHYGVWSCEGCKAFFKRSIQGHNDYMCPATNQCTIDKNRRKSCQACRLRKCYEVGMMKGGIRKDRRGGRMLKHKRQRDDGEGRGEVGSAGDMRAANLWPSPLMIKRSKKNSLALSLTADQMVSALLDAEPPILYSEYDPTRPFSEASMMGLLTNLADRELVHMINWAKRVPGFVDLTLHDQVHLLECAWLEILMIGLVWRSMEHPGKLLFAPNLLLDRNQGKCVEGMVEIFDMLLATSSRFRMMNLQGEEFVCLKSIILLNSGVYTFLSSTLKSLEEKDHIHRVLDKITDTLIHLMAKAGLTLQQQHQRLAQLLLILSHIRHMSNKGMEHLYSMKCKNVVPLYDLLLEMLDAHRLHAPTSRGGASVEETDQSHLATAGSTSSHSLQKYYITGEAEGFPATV
Sequence of Retinoic acid receptor RXR-alpha (Homo sapiens) (P19793 whole entry, looked up): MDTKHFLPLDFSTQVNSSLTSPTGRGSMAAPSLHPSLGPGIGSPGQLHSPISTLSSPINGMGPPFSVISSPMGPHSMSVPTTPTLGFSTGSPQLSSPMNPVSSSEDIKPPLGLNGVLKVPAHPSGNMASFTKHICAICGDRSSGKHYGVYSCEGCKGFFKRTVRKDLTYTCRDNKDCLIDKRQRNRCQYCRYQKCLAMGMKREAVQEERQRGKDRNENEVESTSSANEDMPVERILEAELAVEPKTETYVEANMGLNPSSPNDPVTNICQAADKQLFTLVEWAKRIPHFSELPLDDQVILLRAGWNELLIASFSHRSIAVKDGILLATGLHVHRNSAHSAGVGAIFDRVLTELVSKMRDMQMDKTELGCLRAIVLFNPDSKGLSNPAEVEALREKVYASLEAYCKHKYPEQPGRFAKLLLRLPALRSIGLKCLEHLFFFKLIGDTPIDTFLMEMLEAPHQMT
Sequence of Glucocorticoid receptor (Homo sapiens) (P04150 whole entry, looked up): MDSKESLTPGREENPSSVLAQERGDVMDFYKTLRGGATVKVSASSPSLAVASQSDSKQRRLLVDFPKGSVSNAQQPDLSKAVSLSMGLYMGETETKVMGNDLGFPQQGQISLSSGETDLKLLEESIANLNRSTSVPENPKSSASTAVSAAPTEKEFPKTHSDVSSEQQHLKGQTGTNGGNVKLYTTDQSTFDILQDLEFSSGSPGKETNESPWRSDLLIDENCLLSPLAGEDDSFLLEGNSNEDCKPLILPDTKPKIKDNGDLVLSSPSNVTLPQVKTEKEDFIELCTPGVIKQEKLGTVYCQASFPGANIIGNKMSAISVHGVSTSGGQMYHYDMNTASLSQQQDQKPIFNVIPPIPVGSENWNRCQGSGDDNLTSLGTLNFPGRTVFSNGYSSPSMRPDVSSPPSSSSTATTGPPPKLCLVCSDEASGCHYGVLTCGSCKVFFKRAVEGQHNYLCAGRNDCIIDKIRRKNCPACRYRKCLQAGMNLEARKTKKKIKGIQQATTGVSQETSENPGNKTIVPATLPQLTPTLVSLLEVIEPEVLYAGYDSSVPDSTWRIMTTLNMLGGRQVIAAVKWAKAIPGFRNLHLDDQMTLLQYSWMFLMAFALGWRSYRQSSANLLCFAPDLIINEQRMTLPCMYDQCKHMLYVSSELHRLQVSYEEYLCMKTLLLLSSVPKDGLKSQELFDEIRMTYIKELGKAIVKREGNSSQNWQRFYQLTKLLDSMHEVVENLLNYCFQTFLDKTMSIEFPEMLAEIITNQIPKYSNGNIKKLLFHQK
Sequence of Thyroid hormone receptor beta (Homo sapiens) (P10828 whole entry, looked up): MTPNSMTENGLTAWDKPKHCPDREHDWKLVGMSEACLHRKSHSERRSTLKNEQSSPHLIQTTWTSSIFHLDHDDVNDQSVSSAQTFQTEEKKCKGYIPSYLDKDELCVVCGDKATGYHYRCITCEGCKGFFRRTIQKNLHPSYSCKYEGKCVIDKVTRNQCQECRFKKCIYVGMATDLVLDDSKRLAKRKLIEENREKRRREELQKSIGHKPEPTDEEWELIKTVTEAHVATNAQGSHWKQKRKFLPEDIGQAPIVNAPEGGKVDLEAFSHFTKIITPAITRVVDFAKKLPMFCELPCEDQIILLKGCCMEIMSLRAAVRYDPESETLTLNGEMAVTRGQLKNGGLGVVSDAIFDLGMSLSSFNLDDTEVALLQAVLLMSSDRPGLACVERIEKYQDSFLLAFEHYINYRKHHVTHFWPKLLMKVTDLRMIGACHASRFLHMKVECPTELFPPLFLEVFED

Regarding `CC(C)CCCCCCOC(=O)c1ccccc1C(=O)OCCCCCCC(C)C`, the Potency entry in [1], in assay [2], in assay [5], in [6], in assay [7] and in assay [17] was “inactive” in each case. Moreover, the result in assay [3] was inactive. For the same compound, the max response is -6.95% in assay [4]; -8.76% in assay [8]; -4.29% (inactive) in assay [9]; -1.61% (inactive) in assay [14]; 0.428% (inactive) in assay [15]; -8.54% (inactive) in assay [16]. In addition, the max response in [18] is 5.38% (inactive). In addition, the activity change % (negative = inhibition) in [10] is -2.48% (inactive). The activation was 0.433% (inactive) in assay [11], 2.38% (inactive) in assay [12] and 1.61% (inactive) in assay [13].
As to `CC1(C)CC/C(=C\c2ccc(Cl)cc2)C1(O)Cn1cncn1` (stereo not drawn), the Potency result in [1], in assay [2], in assay [6], in assay [7], in [19] and in assay [20] was “inactive” throughout. Also, in assay [17], the Potency result was “inactive”. The compound was called inactive in assay [3]. For the same compound, the max response in assay [8] is 5.05%; in [9], -37.6% (inactive); in assay [14], 0.489% (inactive); in [15], -5.93% (inactive); in assay [16], -11.5% (inactive); in [18], 12.5% (inactive). Moreover, the activity change % (negative = inhibition) in [10] is -0.512% (inactive). Moreover, the activation in assay [11] is -1.43% (inactive); in assay [13], 7.02% (inactive).
Turning to `COc1cc(OC)nc(NC(=O)NS(=O)(=O)c2ncccc2C(F)(F)F)n1`, the Potency result in assay [1], in assay [2], in assay [5], in assay [6], in assay [7] and in [19] was “inactive” throughout. Besides, the Potency result in assay [20] and in assay [17] was “inactive” each time. Also, the result in assay [3] was inactive. The max response in assay [4] was -12.7%; in [8] it was -9.13%; in [9] it was 2.48% (inactive); in assay [14], -1.83% (inactive); in [15], -1.73% (inactive); in [16] it was -6.81% (inactive). Also, the max response in assay [18] is 0.924% (inactive). In addition, the activation in [11] is -1.26% (inactive); in assay [12], -0.0953% (inactive); in [13] it was 1.17% (inactive).
For `O=P(O)(O)CN(CP(=O)(O)O)CP(=O)(O)O`, the Potency result in assay [2], in [5], in [6], in [19], in assay [20] and in assay [17] was “inactive” throughout. The compound was classed as inactive in assay [3]. The max response in assay [4] was 1.59%; in assay [8], -13.3%; in [9], -32% (inactive); in [14], 4.68% (inactive); in assay [15], -0.727% (inactive); in assay [16] it was -8.91% (inactive). In addition, the max response in [18] was -1.66% (inactive). Further, the activity change % (negative = inhibition) in [10] was -9.36% (inactive). Moreover, the activation in assay [11] was -5.96% (inactive); in assay [12] it was 0.3% (inactive); in assay [13], 0.682% (inactive).
Take `COc1ccc(-c2ccccc2)cc1NNC(=O)OC(C)C`: the Potency entry in assay [1], in assay [2], in assay [6], in assay [19] and in assay [17] was “inactive” each time. The activation in [11] is -1.18% (inactive); in assay [12], -0.684% (inactive). Further, the max response was -0.526% (inactive) in assay [14], -7.29% (inactive) in [15], -21.9% (inactive) in assay [16] and -11.3% (inactive) in assay [18].
